Source: paper PMC5540273 (PLoS ONE, 2017)

System: RIPK1
Settings: concentration: 1 μM, replicates: in singlicate; n = 1
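Also: KINOMEscan kinase panel screen.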

Row | SMILES | %Inh [%]
1 | O=c1cc(N2CCOCC2)nc2n(Cc3cccc(F)c3)ccn12 [GSK2297430] | 0
2 | CC(C)(C)n1cnc2c(N)ncnc21 [SKF-97359] | 0
3 | O=c1cc(N2CCOCC2)nc2n(Cc3cccc(C(F)(F)F)c3)ccn12 [GSK2297543] | 10
4 | Cc1cccc(Cn2ccn3c(=O)cc(N4CCOCC4)nc23)c1 [GSK2297542] | 26
5 | O=C(NCCNc1ccnc(Nc2ccc(F)cc2)n1)c1cc2ccccc2s1 [GSK1379874] | 0
6 | Cn1ccc2ncnc(Oc3ccc(NC(=O)Nc4ccncc4)c(Cl)c3)c21 | 0
7 | COc1ccc(COc2cc(-n3cnc4ccccc43)sc2C(N)=O)cc1 [GSK1024304] | 4
8 | Cc1ccc(C(=O)NCC(N)=O)cc1-n1c(C)cc(OCc2ccc(F)cc2F)c(Br)c1=O | 13
9 | Cc1ccc(NC(=O)c2ccnc(N3CCN(C)CC3)c2)cc1-c1ccc(C(=O)NCC2CC2)cc1 [GW775604] | 0
10 | Fc1ccc(-c2nn3c(OCC(F)(F)F)cccc3c2-c2ccncc2)cc1 [GW514784] | 0
11 | Fc1ccc(-c2ncn(CCCN3CCOCC3)c2-c2cccnc2)cc1 [SB-211743] | 0
12 | O=C(NOCC1CC1)c1ccc(F)c(F)c1Nc1ccc(I)cc1Cl | 0
13 | O=C(Nc1n[nH]c2cc(-c3cccc(F)c3)ccc12)C1CC1 [SB-735464] | 38
14 | COc1ccc(Nc2nccc(N3CCC(NC(=O)Nc4cccc(C(C)=O)c4)C3)n2)cc1 (stereo not drawn) [GSK1379731] | 0
15 | N#Cc1ccc(-c2cc(-c3c[nH]nc3-c3ccccn3)ccn2)cc1 [GW693028] | 0
16 | COC(=O)Nc1nc2cc(Oc3ccc(NC(=O)Nc4cc(F)ccc4F)cc3)ccc2[nH]1.Cl [GW701424] | 0
17 | O=c1cc(N2CCOCC2)nc2n(Cc3cccc4ccccc34)ccn12 [GSK2333389] | 0
18 | c1ccc(-c2n[nH]cc2-c2ccnc3ccccc23)nc1 [GW271431] | 20
19 | Nc1nccc(-c2c(-c3ccc(F)cc3)ncn2C2CCN(CC(F)(F)F)CC2)n1 [SB-236560] | 0
20 | NCC(NC(=O)c1cc(-c2cn[nH]c2)c(-c2ccnc3[nH]ccc23)s1)c1ccccc1.O=C(O)C(F)(F)F.O=C(O)C(F)(F)F (stereo not drawn) [GSK1325775] | 19
21 | Cc1c2ccc(N(C)c3ccnc(Nc4cccc(S(N)(=O)=O)c4)n3)cc2nn1Cc1ccccc1.Cl.Cl [GW787226] | 36
22 | COc1ccc(S(=O)(=O)NC2CCN(c3cc(C)nc(Nc4cccc(C#N)c4)n3)CC2)cc1.O=C(O)C(F)(F)F [GSK1653539] | 5

System: RIPK2
Settings: concentration: 1 μM, replicates: in singlicate; n = 1

Row | SMILES | %Inh [%]
23 | COc1ccc(Nc2ncc(C#N)c(Nc3ccccc3C(N)=O)n2)cc1N1CCN(C)CC1.Cl [GSK1558669] | 76
24 | O=C(Nc1cccc(-c2nn3ncccc3c2-c2ccnc(Nc3cccc(C(F)(F)F)c3)n2)c1)c1c(F)cccc1F [GSK299495] | 86
25 | Cc1cccc(-c2nc(Nc3ccc4ncsc4c3)c3ccccc3n2)n1 [GW867588] | 5
26 | Cl.Nc1ncnc2occ(-c3ccc(NC(=O)Nc4cc(C(F)(F)F)ccc4F)cc3)c12 [SB-707548] | 42
27 | C[C@@H](Oc1cc(-n2cnc3ccc(NC(=O)NC(C)(C)C)cc32)sc1C(N)=O)c1ccccc1Cl [GSK346294] | 14
28 | c1ccc(-c2cc(-c3c[nH]nc3-c3ccccn3)ccn2)cc1 [GW576604] | 94.6
29 | Cc1nnc(-c2ccc3occ(-c4ccc(C(C)O)cc4)c3c2)o1 (stereo not drawn) | 20
30 | CC(C)Oc1ccc2c(-c3ccnc(Nc4ccc(N5CCN(C)CC5)cc4)n3)cnn2n1 [GW696155] | 15
31 | NS(=O)(=O)c1cccc(-c2ccc3ncc(N4CCOCC4)nc3c2)c1 [GSK1535721] | 13
32 | Fc1ccc(-c2ncn(CCCN3CCOCC3)c2-c2ccccn2)cc1 [SB-211742] | 0
33 | CN(C1=C(c2ccccc2)C(=O)NC1=O)c1ccccc1 [SB-334860] | 44
34 | CCc1nc(-c2cccc(C)c2)c(-c2ccnc(NCc3ccccc3)c2)s1 | 26
35 | O=C(NCCNc1ccnc(Nc2ccc(F)cc2)n1)Nc1ccccc1F [GSK1379880] | 1
36 | O=c1cc(N2CCOCC2)nc2n(Cc3cccc(F)c3)ccn12 [GSK2297430] | 0
37 | CC(C)(C)n1cnc2c(N)ncnc21 [SKF-97359] | 0
38 | O=c1cc(N2CCOCC2)nc2n(Cc3cccc(C(F)(F)F)c3)ccn12 [GSK2297543] | 12
39 | Cc1cccc(Cn2ccn3c(=O)cc(N4CCOCC4)nc23)c1 [GSK2297542] | 11
40 | O=C(NCCNc1ccnc(Nc2ccc(F)cc2)n1)c1cc2ccccc2s1 [GSK1379874] | 0

Row | SMILES | %Inh [%]
41 | Cn1ccc2ncnc(Oc3ccc(NC(=O)Nc4ccncc4)c(Cl)c3)c21 | 0
42 | COc1ccc(COc2cc(-n3cnc4ccccc43)sc2C(N)=O)cc1 [GSK1024304] | 0
43 | Cc1ccc(C(=O)NCC(N)=O)cc1-n1c(C)cc(OCc2ccc(F)cc2F)c(Br)c1=O | 0
44 | Cc1ccc(NC(=O)c2ccnc(N3CCN(C)CC3)c2)cc1-c1ccc(C(=O)NCC2CC2)cc1 [GW775604] | 0
45 | Fc1ccc(-c2nn3c(OCC(F)(F)F)cccc3c2-c2ccncc2)cc1 [GW514784] | 43
46 | Fc1ccc(-c2ncn(CCCN3CCOCC3)c2-c2cccnc2)cc1 [SB-211743] | 0
47 | O=C(NOCC1CC1)c1ccc(F)c(F)c1Nc1ccc(I)cc1Cl | 0
48 | O=C(Nc1n[nH]c2cc(-c3cccc(F)c3)ccc12)C1CC1 [SB-735464] | 0
49 | COc1ccc(Nc2nccc(N3CCC(NC(=O)Nc4cccc(C(C)=O)c4)C3)n2)cc1 (stereo not drawn) [GSK1379731] | 39
50 | N#Cc1ccc(-c2cc(-c3c[nH]nc3-c3ccccn3)ccn2)cc1 [GW693028] | 49
51 | COC(=O)Nc1nc2cc(Oc3ccc(NC(=O)Nc4cc(F)ccc4F)cc3)ccc2[nH]1.Cl [GW701424] | 38
52 | O=c1cc(N2CCOCC2)nc2n(Cc3cccc4ccccc34)ccn12 [GSK2333389] | 0
53 | c1ccc(-c2n[nH]cc2-c2ccnc3ccccc23)nc1 [GW271431] | 23
54 | Nc1nccc(-c2c(-c3ccc(F)cc3)ncn2C2CCN(CC(F)(F)F)CC2)n1 [SB-236560] | 51
55 | NCC(NC(=O)c1cc(-c2cn[nH]c2)c(-c2ccnc3[nH]ccc23)s1)c1ccccc1.O=C(O)C(F)(F)F.O=C(O)C(F)(F)F (stereo not drawn) [GSK1325775] | 0
56 | Cc1c2ccc(N(C)c3ccnc(Nc4cccc(S(N)(=O)=O)c4)n3)cc2nn1Cc1ccccc1.Cl.Cl [GW787226] | 95.9
57 | COc1ccc(S(=O)(=O)NC2CCN(c3cc(C)nc(Nc4cccc(C#N)c4)n3)CC2)cc1.O=C(O)C(F)(F)F [GSK1653539] | 0
